The text below walks through data of ChEMBL document CHEMBL3988442, “University of Dundee, Small-Polar-MMV Screening Library” (2021).

Holding throughout (design): scale not given: direction of the effect not stated beside the values
The target of experiment [1] is Protein translocase subunit SecA (Escherichia coli (strain K12)) (UniProt P10408). As to the kind of experiment: Assay to Identify E. coli SecA ATPase Inhibitors. The class given is functional. The settings on record: 30 µM.
The target in experiment [2] is T1, Ubiquitin-activating enzyme e1, putative (Leishmania donovani (strain BPK282A1)) (UniProt E9BSI1).
T1 sequence (whole entry): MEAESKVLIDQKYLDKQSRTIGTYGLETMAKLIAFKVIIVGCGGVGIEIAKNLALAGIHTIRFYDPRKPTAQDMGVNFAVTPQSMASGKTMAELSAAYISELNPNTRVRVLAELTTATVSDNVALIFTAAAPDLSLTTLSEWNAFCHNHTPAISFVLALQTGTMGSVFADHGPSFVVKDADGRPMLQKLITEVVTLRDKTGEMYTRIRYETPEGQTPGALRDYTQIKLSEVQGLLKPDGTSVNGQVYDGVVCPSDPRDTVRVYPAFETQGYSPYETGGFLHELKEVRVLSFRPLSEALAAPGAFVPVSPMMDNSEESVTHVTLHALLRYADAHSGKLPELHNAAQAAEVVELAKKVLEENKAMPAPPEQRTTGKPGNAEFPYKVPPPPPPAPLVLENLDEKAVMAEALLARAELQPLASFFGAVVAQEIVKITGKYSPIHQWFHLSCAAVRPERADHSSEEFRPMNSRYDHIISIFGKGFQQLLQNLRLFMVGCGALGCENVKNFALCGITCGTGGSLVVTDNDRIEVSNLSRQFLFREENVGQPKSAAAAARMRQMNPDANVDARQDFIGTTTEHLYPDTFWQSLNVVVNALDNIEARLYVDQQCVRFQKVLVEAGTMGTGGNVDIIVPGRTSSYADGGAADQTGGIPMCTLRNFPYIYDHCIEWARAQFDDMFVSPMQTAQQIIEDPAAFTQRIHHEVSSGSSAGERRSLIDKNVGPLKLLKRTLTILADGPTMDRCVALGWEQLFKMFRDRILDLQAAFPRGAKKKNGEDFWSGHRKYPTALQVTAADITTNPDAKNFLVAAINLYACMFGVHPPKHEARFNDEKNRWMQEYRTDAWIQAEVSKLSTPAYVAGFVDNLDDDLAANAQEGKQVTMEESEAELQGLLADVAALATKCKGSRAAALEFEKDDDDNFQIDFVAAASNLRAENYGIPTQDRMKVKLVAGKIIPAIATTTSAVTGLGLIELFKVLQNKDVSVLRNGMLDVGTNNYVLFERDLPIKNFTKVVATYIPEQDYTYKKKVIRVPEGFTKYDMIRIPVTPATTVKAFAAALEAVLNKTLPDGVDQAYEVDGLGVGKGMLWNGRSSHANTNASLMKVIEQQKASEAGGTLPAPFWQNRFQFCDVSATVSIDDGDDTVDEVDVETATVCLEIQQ
Description: Leishmania donovani Ubiquitin Activating Enzyme (LdE1). The class given is functional. The conditions noted are these: 30 µM.

Experiment [3] deals with AMP-activated protein kinase, AMPK (Homo sapiens) (UniProt P54646+O43741+P54619+Q9UGJ0+Q9Y478+Q13131+Q9UGI9). Description: AMP-dependent Kinase enzyme assay. An in vitro enzyme assay that detects ADP turnover that is directly proportional to AMPK activity. This uses naive AMPK that is activated during the assay with MK-8722. The class given is functional. The conditions noted are these: 30 µM.

Experiment [4] deals with Sialic acid-binding Ig-like lectin 9 (Homo sapiens) (UniProt Q9Y336). Description: Hs-Siglec9 ALPHAscreen SOP 20170721. The settings on record: 10 µM.
The test system of experiment [5] is Trypanosoma cruzi. Description: Trypanosoma cruzi phosphomannomutase and mannose-1-phosphate guanylyltransferase assay. The settings on record: 10 µM. It is filed as functional.
Experiment [6] has as its target T2, Arginase-2, mitochondrial (Homo sapiens) (UniProt P78540).
T2 sequence (whole entry): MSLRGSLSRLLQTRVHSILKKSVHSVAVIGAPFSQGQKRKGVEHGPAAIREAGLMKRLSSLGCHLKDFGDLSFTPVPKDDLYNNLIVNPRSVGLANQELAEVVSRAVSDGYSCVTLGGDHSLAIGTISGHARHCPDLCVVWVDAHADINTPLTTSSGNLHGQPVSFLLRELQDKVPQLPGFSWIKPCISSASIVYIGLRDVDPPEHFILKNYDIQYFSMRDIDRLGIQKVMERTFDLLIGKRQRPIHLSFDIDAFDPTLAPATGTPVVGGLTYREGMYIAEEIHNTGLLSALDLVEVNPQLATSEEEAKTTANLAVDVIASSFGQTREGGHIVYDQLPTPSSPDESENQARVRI
Description: in vitro enzyme assay to detect the production of urea directly proportional to the activity of Arginase II. Further: in the data most compounds retested in dose-response had high values. The class given is functional. The settings on record: 33.3 µM.

Experiment [7] concerns the target T3, Proteasome subunit beta (Trypanosoma cruzi) (UniProt O96673).
T3 sequence (whole entry): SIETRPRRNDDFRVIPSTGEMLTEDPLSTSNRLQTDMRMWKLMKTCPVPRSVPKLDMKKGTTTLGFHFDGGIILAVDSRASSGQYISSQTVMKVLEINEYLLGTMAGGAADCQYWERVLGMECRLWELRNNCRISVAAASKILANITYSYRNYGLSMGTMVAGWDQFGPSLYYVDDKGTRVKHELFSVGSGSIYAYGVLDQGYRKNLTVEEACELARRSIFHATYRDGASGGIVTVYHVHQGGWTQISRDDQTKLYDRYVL
As to the kind of experiment: Trypanosoma cruzi proteasome chymotrypsin-like activity (TcProtChymo) assay. Further: in the data most compounds retested in dose-response had high values. It is filed as functional. The settings on record: 9.37 µM.

For experiment [8], the species on record is Homo sapiens. Description: To identify inhibition of the IFN signalling (Jak-Stat) pathway via expression of an eGFP reporter gene under the control of an IFN-stimulated response element (ISRE) containing MxA promoter. It is filed as functional. The settings on record: 30 µM. On the technique in general: Reporter assays use an easily measured gene product as a stand-in for the process of interest.

Experiment [9] deals with T4, Tyrosyl-tRNA synthetase, putative (Trypanosoma cruzi (strain CL Brener)) (UniProt Q4DSP6).
T4 sequence (whole entry): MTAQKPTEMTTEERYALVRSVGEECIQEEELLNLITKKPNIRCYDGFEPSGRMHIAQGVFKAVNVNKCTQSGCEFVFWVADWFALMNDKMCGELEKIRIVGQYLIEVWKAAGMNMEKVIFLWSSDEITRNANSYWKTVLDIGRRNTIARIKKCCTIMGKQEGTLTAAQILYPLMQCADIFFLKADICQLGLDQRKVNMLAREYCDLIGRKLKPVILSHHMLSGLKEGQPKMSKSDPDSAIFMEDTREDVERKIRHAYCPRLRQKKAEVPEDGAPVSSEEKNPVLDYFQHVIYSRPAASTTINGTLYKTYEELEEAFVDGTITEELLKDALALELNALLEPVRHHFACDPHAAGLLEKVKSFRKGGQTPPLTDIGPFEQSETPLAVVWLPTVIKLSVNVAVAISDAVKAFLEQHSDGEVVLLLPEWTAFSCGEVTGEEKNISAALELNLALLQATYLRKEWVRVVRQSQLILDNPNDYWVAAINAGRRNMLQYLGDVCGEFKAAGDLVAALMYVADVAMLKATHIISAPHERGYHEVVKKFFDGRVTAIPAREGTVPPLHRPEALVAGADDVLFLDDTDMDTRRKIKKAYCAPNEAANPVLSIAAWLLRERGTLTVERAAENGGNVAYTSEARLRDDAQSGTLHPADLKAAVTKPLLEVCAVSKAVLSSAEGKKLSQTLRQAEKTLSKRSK
As to the kind of experiment: Trypanosoma cruzi tyrosyl tRNA synthetase (TcYRS) _High Tyrosine SOP. Further: in the data most compounds retested in dose-response had high values. The class given is functional. The settings on record: 30 µM.

Experiment [10] addresses T4, Tyrosyl-tRNA synthetase, putative (Trypanosoma cruzi (strain CL Brener)). Description: Trypanosoma cruzi tyrosyl tRNA synthetase (TcYRS) SOP. It is filed as functional. The settings on record: 30 µM.
The target of experiment [11] is Chromo domain-containing protein 1 (Saccharomyces cerevisiae (strain ATCC 204508 / S288c) (Baker's yeast)) (UniProt P32657). Description: ScCHD-1 Enzyme Inhibition Assay. Further: in the data most compounds retested in dose-response had high values. The class given is functional. The conditions noted are these: 30 µM.

For part of these data: Results with a measured potency or affinity are listed apart.

Sialic acid-binding Ig-like lectin 9 (Homo sapiens), sequence (Q9Y336 whole entry): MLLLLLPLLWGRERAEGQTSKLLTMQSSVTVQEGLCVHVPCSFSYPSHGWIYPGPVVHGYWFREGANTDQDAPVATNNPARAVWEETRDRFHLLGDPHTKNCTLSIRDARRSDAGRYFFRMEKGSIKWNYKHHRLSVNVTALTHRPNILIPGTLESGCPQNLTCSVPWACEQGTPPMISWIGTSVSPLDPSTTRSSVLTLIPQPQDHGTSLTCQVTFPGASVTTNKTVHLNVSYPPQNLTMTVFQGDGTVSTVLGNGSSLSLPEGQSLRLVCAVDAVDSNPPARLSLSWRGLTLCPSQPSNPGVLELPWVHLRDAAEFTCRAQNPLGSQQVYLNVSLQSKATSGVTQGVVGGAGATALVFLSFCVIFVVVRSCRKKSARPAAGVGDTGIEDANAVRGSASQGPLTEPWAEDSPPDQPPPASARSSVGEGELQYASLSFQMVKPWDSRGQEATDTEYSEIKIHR
Chromo domain-containing protein 1 (Saccharomyces cerevisiae (strain ATCC 204508 / S288c) (Baker's yeast)), sequence (P32657 whole entry, the tested form may be a part): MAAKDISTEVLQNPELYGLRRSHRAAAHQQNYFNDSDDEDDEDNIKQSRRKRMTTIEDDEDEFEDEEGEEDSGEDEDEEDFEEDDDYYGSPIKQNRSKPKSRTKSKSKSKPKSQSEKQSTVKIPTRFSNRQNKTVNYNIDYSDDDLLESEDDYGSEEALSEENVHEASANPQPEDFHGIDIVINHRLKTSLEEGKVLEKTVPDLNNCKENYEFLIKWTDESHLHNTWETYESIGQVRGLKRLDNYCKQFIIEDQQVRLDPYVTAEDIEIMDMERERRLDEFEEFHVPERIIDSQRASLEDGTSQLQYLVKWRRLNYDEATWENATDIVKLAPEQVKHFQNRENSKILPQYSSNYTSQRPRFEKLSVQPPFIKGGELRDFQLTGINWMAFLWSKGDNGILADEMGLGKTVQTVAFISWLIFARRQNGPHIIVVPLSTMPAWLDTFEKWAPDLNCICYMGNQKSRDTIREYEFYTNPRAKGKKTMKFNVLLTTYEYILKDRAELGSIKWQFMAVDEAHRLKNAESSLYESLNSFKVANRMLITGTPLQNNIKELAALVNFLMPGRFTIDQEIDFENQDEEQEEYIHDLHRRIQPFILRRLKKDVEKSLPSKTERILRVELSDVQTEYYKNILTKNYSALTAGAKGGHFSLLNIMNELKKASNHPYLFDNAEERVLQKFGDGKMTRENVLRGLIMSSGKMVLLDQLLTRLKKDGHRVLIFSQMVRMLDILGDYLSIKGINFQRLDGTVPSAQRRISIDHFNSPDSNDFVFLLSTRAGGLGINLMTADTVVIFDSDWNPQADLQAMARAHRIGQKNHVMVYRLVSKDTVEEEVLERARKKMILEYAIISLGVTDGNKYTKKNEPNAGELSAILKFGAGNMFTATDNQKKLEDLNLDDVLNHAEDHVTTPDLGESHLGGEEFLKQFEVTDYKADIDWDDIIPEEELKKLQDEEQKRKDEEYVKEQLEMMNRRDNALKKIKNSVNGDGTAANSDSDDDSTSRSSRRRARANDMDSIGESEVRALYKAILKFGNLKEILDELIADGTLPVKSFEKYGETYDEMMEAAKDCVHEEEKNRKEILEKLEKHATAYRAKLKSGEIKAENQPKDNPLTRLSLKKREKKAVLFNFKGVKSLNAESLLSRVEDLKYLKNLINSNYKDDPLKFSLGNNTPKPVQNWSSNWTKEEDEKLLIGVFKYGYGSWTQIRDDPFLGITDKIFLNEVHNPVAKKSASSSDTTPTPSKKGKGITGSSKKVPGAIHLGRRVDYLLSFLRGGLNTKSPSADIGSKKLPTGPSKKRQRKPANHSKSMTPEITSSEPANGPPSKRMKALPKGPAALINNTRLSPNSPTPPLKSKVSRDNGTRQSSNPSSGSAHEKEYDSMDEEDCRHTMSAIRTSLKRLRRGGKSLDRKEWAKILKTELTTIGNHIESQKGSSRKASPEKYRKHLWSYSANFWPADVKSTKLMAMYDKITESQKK
Protein translocase subunit SecA (Escherichia coli (strain K12)), sequence (P10408 whole entry): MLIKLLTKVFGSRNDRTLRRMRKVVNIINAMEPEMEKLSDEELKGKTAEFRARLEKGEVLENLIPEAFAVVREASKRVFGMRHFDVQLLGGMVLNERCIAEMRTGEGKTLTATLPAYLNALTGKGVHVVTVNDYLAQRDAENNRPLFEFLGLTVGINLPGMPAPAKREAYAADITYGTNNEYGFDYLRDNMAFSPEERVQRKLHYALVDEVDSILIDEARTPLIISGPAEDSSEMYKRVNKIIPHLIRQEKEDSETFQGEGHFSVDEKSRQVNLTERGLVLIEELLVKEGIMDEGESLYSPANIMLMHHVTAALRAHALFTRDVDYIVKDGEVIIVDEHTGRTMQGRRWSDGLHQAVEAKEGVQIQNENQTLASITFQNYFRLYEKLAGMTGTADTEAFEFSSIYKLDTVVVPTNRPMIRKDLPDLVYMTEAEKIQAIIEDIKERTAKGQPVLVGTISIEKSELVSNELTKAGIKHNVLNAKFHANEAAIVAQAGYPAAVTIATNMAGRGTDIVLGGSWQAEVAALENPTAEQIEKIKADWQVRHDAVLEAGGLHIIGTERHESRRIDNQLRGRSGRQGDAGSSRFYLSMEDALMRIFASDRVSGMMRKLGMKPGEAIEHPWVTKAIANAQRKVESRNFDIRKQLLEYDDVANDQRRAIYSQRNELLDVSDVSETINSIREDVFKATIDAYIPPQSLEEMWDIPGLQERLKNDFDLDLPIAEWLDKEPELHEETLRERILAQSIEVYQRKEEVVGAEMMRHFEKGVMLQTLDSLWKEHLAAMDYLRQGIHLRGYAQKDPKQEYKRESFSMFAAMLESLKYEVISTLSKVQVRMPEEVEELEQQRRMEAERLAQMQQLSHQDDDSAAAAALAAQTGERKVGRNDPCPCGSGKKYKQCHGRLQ

`O=c1c2sccc2nc2n1CCN(Cc1cccs1)CC2`: the Percent Effect in experiment [1] is -2.34%; in [2] it was 12.2%; in experiment [3], 10.7%; in [4] it was 1.3%; in [5], -0.395%; in experiment [6], -1.16%. Besides, the Percent Effect in experiment [7] was 10.9%; in experiment [8] it was 12.6%; in experiment [9], 0%; in experiment [10] it was 11.7%; in experiment [11] it was -12%.
For the molecule `O=C(NCCN1CCCCCC1=O)c1n[nH]c(=O)c2ccccc12`, the Percent Effect is -2.33% in experiment [1]; 15.6% in [2]; 17.8% in experiment [3]; -3.89% in experiment [4]; -11.1% in experiment [5]; 2.13% in experiment [6]. In addition, the Percent Effect in experiment [7] is 6.42%; in experiment [8], 27.5%; in experiment [9], -6.8%; in [10], 9.76%; in experiment [11], -3%.
`Cc1ccc(NC(=O)NC(C)c2nc[nH]n2)s1` (centres undefined): the Percent Effect was -7.16% in experiment [1]; 5.41% in experiment [2]; 1.69% in experiment [3]; 19.6% in experiment [4]; -0.293% in experiment [5]; 2.23% in experiment [6]. Moreover, the Percent Effect in experiment [7] is 9.7%; in experiment [8], -8.4%; in experiment [9], 6.45%; in experiment [10], 13.6%; in experiment [11], -2.14%.
On to `Cc1noc([C@@]23CCO[C@@H]2CCN(C(=O)C2CCOCC2)C3)n1`, for which the Percent Effect in [1] was -0.432%; in experiment [2] it was 10.7%; in experiment [3], 2.61%; in [4] it was -3.48%; in experiment [5], -1.54%; in experiment [6], -51.8%. For the same molecule, the Percent Effect in experiment [7] was 13.2%; in experiment [8] it was -1.95%; in [9] it was 7.29%; in [10], 20%; in experiment [11], -7.84%.
Turning to `Clc1ccc2cccnc2c1CN1CCCC(Cn2cncn2)C1` (centres undefined), the Percent Effect was -4.92% in experiment [1]; 0% in experiment [2]; -3.69% in experiment [3]; 7.75% in [4]; 0.279% in [5]; 1.66% in experiment [6]. Moreover, the Percent Effect in experiment [7] came out at 12%; in experiment [8], 18.1%; in [9], 7.92%; in experiment [10], 13.4%; in [11], 3.69%.
Regarding `CCn1c(CN2CCN(CC(N)=O)CC2)nc2c(F)cccc21`, the Percent Effect in experiment [1] was -3.22%; in [2], 5.26%; in experiment [3], 7.34%; in experiment [4], 6.21%; in [5], 8.84%; in experiment [6] it was -2.3%. The Percent Effect in experiment [7] was 1.34%; in experiment [8] it was -11.4%; in [9], 7.35%; in experiment [10] it was 9.76%; in experiment [11], -5.52%.
For the molecule `CN1CCN(CCCNC(=O)c2cc(Cl)c3c(c2)OCO3)CC1`, the Percent Effect in experiment [1] was 0.405%; in [2] it was 9.72%; in experiment [3] it was -11.6%; in [4] it was 9.36%; in [5] it was 3.6%; in experiment [6] it was 10.6%. Besides, the Percent Effect was 27% in experiment [7]; -22.6% in experiment [8]; 3.16% in experiment [9]; 15.4% in [10]; -2.83% in experiment [11].
As for `Cc1ccc(CN2CCC3(CC2)CC(c2cccnc2)CO3)s1` (centres undefined), the Percent Effect is -5.83% in [1]; 5.41% in experiment [2]; 1.22% in experiment [3]; -3.96% in [4]; 0% in [5]; 7.08% in experiment [6]. The Percent Effect in experiment [7] was 4.65%; in experiment [8], 0.622%; in experiment [9] it was 8.91%; in experiment [10], 11%; in experiment [11], -2.92%.
Turning to `Cc1csc(NC(=O)CN(C)CC2CCCN2c2cccnn2)n1` (centres undefined), the Percent Effect in [1] was -4.27%; in experiment [2], 0%; in [3], -8.12%; in [4], 2.96%; in experiment [5], -6.05%; in experiment [6], 5.42%. Further, the Percent Effect in [7] was 15.5%; in experiment [8] it was 9.4%; in [9], 11.9%; in experiment [10], 8.54%; in experiment [11], -4.21%.
